Shown are actives, neighbours in structure and some others; about 1.7% of the full set was active somewhere.
LYPLA2 inh: LYPLA2 inhibitors, primary screen, counter-screen for PME1 inhibitor project, biochemical, fluorescence polarization, FP-Rh probe ABPP; Acyl-protein thioesterase 2 (Homo sapiens), O95372; recombinant LYPLA2; inhibition, % at 5.9 µM; hit rate 0.38% among 320,000; AID 2177, 2009;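 active = inhibition above the screen-wide mean plus 3 SD, limit set per campaign, cut at about 26% in these data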;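 note: 0% = LYPLA2 with DMSO and 100% = wells lacking LYPLA2 enzyme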
Hck Nef HTS: inhibitors of Nef-activated human Hck kinase, primary screen, biochemical, Z-Lyte FRET, 384-well, Hck-YEEI; Tyrosine-protein kinase HCK (Homo sapiens), P08631; Recombinant Hck-YEEI plus Nef, Z-Lyte FRET kinase assay; inhibition, % at 20 µM; hit rate 0.68% among 220,000;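 active = Hck-Nef kinase inhibition above about 50%, limit read from the data; inactive = inhibition below that limit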;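 note: 0% = DMSO with Hck plus Nef and 100% = Hck alone without Nef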
Rin1 Abl inh: inhibitors of Rin1-Abl protein binding, primary screen, biochemical, TR-FRET | inhibition, % at 7.35 µM | AID 588664, 2011 | hit rate 0.4% among 360,000 | Tyrosine-protein kinase ABL1 (Homo sapiens) + Ras and Rab interactor 1 (Homo sapiens), …; in the data active = inhibition above about 5%, passing the limit was not always enough
PREPL inh: PREPL enzyme inhibitors, primary screen, biochemical, fluorescence polarization; Prolyl endopeptidase-like (Homo sapiens), Q4J6C6; recombinant PREPL, fluorescence polarization activity-based probe; inhibition, % at 5.96 µM; hit rate 0.68% among 320,000; AID 2751, 2010; in the data active = inhibition above about 43%;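 note: 0% = enzyme with DMSO and 100% = wells lacking enzyme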
LYPLA1 counter: LYPLA1 inhibitors, primary screen, counter-screen for PME1 inhibitor project, biochemical, fluorescence polarization, FP-Rh probe ABPP; Acyl-protein thioesterase 1 (Homo sapiens), O75608; inhibition, % at 5.9 µM; recombinant LYPLA1; AID 2174, 2009; hit rate 0.16% among 320,000;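 active = inhibition above the mean of all tested compounds plus 3 SD, set per campaign, cut at about 14% in these data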;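 note: inhibitors block serine hydrolase probe labeling of LYPLA1 so polarization falls; 0% = enzyme with DMSO and 100% = wells lacking LYPLA1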
p97 ATPase inh: inhibitors of human p97 ATPase, primary screen, biochemical; inhibition, % at 8 µM; hit rate 0.42% among 220,000; recombinant p97 ATPase, Kinase-Glo ATP luminescence, 3 h; AID 1481, 2009; in the data active = inhibition above about 15%;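 note: 0% = DMSO vehicle and 100% = wells lacking enzyme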
LYPLA2 confirm: LYPLA2 inhibitors, retest, confirmation, counter-screen for PME1 inhibitor project, biochemical, fluorescence polarization, FP-Rh probe ABPP | AID 2232, 2010 | shares compounds with LYPLA2 inh | inhibition, % at 5.9 µM | hit rate 72% among 1,100 | recombinant LYPLA2;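 active = mean inhibition across replicates above the hit cutoff set in the primary screen, cut at about 26% in these data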;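 note: blocked labeling of the enzyme by serine hydrolase FP-Rh probe lowers polarization; 0% = enzyme with DMSO and 100% = wells lacking LYPLA2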
LYPLA2 ABPP: LYPLA2 inhibitors in proteome, late-stage follow-up, gel-based competitive ABPP, fluorescence, assay provider. shares compounds with LYPLA2 inh. rhLYPLA2 in mouse brain proteome, gel ABPP FP-Rh. inhibition, % at 20 µM. hit rate 30% among 150;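 active = inhibition of LYPLA2 enzyme probe labeling above about 50%, limit read from the data; inactive = inhibition below that limit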;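 note: loss of FP-Rh probe labeling of the LYPLA2 gel band measured as band density; 0% = DMSO only control band and 100% = blank gel background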
* = called active by the depositor; . = no result shown.

SMILES	LYPLA2 inh	Hck Nef HTS	Rin1 Abl inh	PREPL inh	LYPLA1 counter	p97 ATPase inh	LYPLA2 confirm	others
COc1ccc(C(=O)c2nccc3cc(OC)c(OC)cc23)cc1OC	26*	.	14*	32	9	.	17
COc1ccc(N2CCN(C(=O)c3ccc(C(C)(C)C)cc3)CC2)cc1	79*	-2	0	9	6	-5	87*	LYPLA2 ABPP=86*
CCOc1ccc(C(=O)NC(=S)Nc2ccc(NC(=O)CC)cc2)cc1[N+](=O)[O-]	28*	-2	-1	5	-2	-3	27*
COc1cc(C(=O)NC(=S)Nc2ccc(Cc3ccncc3)cc2)cc(OC)c1OC	26*	.	-1	-18	0	.	17
COc1ccc(C(=O)n2cc(C(=O)c3cc(C)ccc3O)cn2)cc1	5	30	0	2	-1	2	.
N#CCCN(C(=O)COC(=O)c1cc(S(=O)(=O)N2CCOCC2)ccc1Cl)c1ccc(F)cc1	2	.	4	-3	0	.	.
Cc1nn(C)c(C)c1NC(=O)CSc1nc(-c2ccccc2F)nc2c1cnn2-c1ccccc1	.	.	0	.	.	.	.
CCCCn1c(O)c(N=NC(=O)c2ccco2)c2ccccc21	3	4	-5	7	-2	-2	.
O=C(c1ccco1)N1CCN(C(=S)Nc2ccc(F)c(Cl)c2)CC1	66*	.	-2	-6	2	.	68*	LYPLA2 ABPP=47
Cc1nn(-c2ccc(F)cc2)c2sc(C(=O)OC3CCOC3=O)cc12 (stereo not given)	35*	0	-2	14	2	-7	28*
CC(CCC(C)C)=NNC(=S)Nc1cc(S(=O)(=O)N2CCOCC2)ccc1N1CCOCC1	.	.	.	.	.	.	.	LYPLA2 ABPP=60*
COc1cc(C(=O)Nc2ccc(N3CCN(C(=O)c4ccc(C)cc4)CC3)cc2)cc(OC)c1OC	38*	.	0	15	8	.	50*	LYPLA2 ABPP=35
COc1cc(OC)cc(C(=O)OC(C)C(=O)NC2CCCc3ccccc32)c1 (stereo not given)	-5	.	0	1	-4	.	.
C[C@H](CO)N1C[C@H](C)[C@@H](CN(C)C(=O)NC2CCCCC2)Oc2c(NC(=O)Nc3ccccc3)cccc2C1=O	.	.	1	22	.	.	.
Fc1ccc(CSc2ncnc3ccccc23)cc1	26*	-7	-5	12	0	-3	26*
Cc1ccc(NC(=O)CN2C(=O)S/C(=C\c3cccn3-c3cccc(C(=O)O)c3)C2=O)cc1C	36*	50*	1	5	-9	5	43*
O=C(c1ccc(S(=O)(=O)N2CCCC2)cc1)N1CCC(CN2C(=O)c3cccc4cccc(c34)C2=O)CC1	27*	14	1	25	5	5	16
O=C(Cc1ccc(S(=O)(=O)N2CCOCC2)s1)N1CCN(c2cccc(C(F)(F)F)c2)CC1	40*	.	-5	15	1	.	48*
CCCC(=O)Nc1ccc(C(N)=O)cc1	-4	-11	4	4	-3	2	.
O=C(Nc1ccc(N2CCN(C(=O)c3ccco3)CC2)c(Cl)c1)c1c(F)c(F)c(F)c(F)c1F	62*	5	3	9	1	1	64*	LYPLA2 ABPP=50*
COc1ccc(OC)c(NC(=O)CN(Cc2ccc(F)cc2)C2CCCCC2)c1	-9	.	1	-4	-2	.	.
COCCn1c(=O)[nH]c2cc(C(=O)NCCN3CCN(c4cccc(Cl)c4)CC3)ccc2c1=O	45*	0	8	-14	6	-3	36*
COc1ccc(CCN2CC(C(=O)Nc3ccc(S(C)(=O)=O)cc3)CC2=O)cc1OC (stereo not given)	3	.	2	-3	-1	.	.
O=C(OCC(=O)N1CCN(C(=O)COC(=O)c2ccc(O)cc2O)CC1)c1ccc(O)cc1O	28*	.	4	-2	4	.	27*
COc1ccccc1C(=O)C1CCCN(C(=O)c2cccc(Cn3cccn3)c2)C1 (stereo not given)	-1	.	-1	2	6	.	.
SMILES	LYPLA2 inh	Hck Nef HTS	Rin1 Abl inh	PREPL inh	LYPLA1 counter	p97 ATPase inh	LYPLA2 confirm	others
O=C(/C=C/c1ccco1)N1CCN(S(=O)(=O)/C=C/c2ccccc2)CC1	-3	-78	-3	-24	2	4	.
CC12CN(C(=O)c3cccc([N+](=O)[O-])c3)C3(C#N)CC1CCC23C (stereo not given)	.	.	0	.	.	.	.
O=C(Nc1ccc(N2CCN(C(=O)c3cccs3)CC2)cc1)c1ccccc1Cl	41*	.	-1	7	2	.	41*
COc1cc(S(=O)(=O)NCC2(N3CCCCC3)CCCCC2)ccc1NC(C)=O	.	.	-2	.	.	.	.
COc1ccc(-n2c(C)cc(C(=O)Cn3c(NCCO)nc4ccccc43)c2C)cc1	56*	-1	3	6	2	-7	62*	LYPLA2 ABPP=29
CSCCC(NS(=O)(=O)c1ccccc1F)C(=O)NCc1cccnc1 (stereo not given)	0	.	4	1	-1	.	.
Cc1ccc(C)c(N2N=C(C(=O)Nc3cccc(S(=O)(=O)N4CCCCC4)c3)CCC2=O)c1	1	.	4	18	0	.	.
CCCCC1(C)OC(=O)C(=Cc2ccc(-c3ccc(Cl)c(C(=O)O)c3)o2)C(=O)O1 (stereo not given)	-3	19	-2	8	2	7	.
CNC(=O)/C(C#N)=C/c1c(N2CCN(c3ccccc3)CC2)nc2c(C)cccn2c1=O	-9	.	0	16	-1	.	.
COC(=O)c1ccccc1NC(=O)CCCOc1cc(=O)n(C)c2ccccc12	.	.	1	.	.	.	.
O=C(Nc1ccccc1C(=O)O)c1cc(S(=O)(=O)N2CCCCCC2)ccc1Cl	35*	.	6	0	-4	.	6
c1ccc(C[C@H]2CN=C(Nc3ccccc3)N2CCCC2CCCCC2)cc1	.	.	2	3	.	.	.

Compound activity (PubChem)
